Test results reported in publication PMC7862700, “An all-to-all approach to the identification of sequence-specific readers for epigenetic DNA modifications on cytosine”.

Experiments:
Assay in all cases: DAPPL (digital affinity profiling via proximity ligation, sequencing); 10 mM Tris-HCl pH 7.5, 50 mM NaCl, 1 mM DTT, 4% glycerol, room temperature, 30 min; GST-TFs on glutathione beads, 16-mer random dsDNA library, 0.1% formaldehyde crosslink after washing; high values mean tight binding
FLI1 = target: T1, FLI1 (Homo sapiens, UniProt Q01543 1-452); conditions: protein: recombinant; tags: N-terminal GST; dsDNA, one strand shown
T1 sequence: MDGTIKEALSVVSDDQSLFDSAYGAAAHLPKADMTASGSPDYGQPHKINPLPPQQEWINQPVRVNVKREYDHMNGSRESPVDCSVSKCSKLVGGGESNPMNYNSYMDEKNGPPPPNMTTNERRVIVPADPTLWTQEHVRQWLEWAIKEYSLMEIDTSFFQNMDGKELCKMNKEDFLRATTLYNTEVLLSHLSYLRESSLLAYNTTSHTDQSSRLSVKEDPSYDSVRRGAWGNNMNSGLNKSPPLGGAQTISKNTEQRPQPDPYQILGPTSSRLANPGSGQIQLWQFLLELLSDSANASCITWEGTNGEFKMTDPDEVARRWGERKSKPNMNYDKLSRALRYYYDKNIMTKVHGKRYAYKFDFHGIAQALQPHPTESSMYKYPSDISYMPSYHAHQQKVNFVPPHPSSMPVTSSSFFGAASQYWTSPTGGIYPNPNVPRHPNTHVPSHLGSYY
Outline: (§1)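 GST fusions of human transcription factors were expressed in yeast and captured with glutathione beads. Once given DNA barcodes and pooled alongside a tag-only sample, they were incubated for 30 min at room temperature with 200 nmole of a random double-stranded 16-mer DNA library in Tris/NaCl/DTT/glycerol buffer, then washed, crosslinked (0.1% formaldehyde), proximity-ligated, PCR-amplified and sequenced on an Illumina NextSeq500. The binding signal of each hexamer is its read frequency for a factor divided by its frequency for the tag-only sample.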

ELK1 = target: T2, ELK1 (Homo sapiens, UniProt P19419 1-428); conditions: protein: recombinant; tags: N-terminal GST; dsDNA, one strand shown
T2 sequence: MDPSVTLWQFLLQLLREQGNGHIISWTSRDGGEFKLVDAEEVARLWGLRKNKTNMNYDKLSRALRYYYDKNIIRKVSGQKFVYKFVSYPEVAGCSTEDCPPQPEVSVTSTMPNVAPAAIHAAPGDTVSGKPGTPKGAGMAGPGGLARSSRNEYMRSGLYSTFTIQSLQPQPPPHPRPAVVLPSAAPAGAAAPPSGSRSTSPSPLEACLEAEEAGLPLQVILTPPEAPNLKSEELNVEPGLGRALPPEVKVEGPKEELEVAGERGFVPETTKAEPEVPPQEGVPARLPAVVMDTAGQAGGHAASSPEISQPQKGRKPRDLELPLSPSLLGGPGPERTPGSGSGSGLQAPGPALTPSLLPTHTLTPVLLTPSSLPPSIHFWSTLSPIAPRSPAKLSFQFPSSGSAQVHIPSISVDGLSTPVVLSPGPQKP
Outline: as §1

GABPA = target: T3, GABPA (Homo sapiens, UniProt Q06546 1-454); conditions: protein: recombinant; tags: N-terminal GST; dsDNA, one strand shown
T3 sequence: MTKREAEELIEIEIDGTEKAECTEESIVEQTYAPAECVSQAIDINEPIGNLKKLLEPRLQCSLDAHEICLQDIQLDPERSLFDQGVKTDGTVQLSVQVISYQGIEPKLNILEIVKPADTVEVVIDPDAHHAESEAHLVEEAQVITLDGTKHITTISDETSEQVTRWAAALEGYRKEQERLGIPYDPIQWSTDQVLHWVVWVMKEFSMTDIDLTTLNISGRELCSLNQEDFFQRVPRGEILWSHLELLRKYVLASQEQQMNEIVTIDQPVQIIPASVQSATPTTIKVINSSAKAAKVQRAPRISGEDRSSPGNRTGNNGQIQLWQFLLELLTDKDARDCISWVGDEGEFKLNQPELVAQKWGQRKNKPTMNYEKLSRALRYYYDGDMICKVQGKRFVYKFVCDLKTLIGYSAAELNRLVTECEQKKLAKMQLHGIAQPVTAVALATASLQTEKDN
Outline: as §1

ERG = target: T4, ERG (Homo sapiens, UniProt P11308 1-479); conditions: protein: recombinant; tags: N-terminal GST; dsDNA, one strand shown
T4 sequence: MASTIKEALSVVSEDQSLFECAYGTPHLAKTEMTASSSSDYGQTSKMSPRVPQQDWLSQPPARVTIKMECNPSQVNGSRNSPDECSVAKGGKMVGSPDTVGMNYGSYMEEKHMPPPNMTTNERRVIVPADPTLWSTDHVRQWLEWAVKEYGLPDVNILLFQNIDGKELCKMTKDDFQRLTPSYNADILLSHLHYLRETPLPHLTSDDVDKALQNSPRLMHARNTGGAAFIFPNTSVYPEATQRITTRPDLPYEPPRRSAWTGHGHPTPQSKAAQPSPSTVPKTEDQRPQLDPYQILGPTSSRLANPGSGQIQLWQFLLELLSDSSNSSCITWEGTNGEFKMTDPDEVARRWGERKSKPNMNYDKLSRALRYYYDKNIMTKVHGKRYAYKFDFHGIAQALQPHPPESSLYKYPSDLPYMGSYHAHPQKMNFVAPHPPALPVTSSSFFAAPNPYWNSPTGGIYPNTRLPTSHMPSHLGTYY
Outline: as §1

ELF1 = ELF1 (Homo sapiens, UniProt P32519 1-619); conditions: protein: recombinant; tags: N-terminal GST; dsDNA, one strand shown
Chain of ELF1 (P32519 whole entry): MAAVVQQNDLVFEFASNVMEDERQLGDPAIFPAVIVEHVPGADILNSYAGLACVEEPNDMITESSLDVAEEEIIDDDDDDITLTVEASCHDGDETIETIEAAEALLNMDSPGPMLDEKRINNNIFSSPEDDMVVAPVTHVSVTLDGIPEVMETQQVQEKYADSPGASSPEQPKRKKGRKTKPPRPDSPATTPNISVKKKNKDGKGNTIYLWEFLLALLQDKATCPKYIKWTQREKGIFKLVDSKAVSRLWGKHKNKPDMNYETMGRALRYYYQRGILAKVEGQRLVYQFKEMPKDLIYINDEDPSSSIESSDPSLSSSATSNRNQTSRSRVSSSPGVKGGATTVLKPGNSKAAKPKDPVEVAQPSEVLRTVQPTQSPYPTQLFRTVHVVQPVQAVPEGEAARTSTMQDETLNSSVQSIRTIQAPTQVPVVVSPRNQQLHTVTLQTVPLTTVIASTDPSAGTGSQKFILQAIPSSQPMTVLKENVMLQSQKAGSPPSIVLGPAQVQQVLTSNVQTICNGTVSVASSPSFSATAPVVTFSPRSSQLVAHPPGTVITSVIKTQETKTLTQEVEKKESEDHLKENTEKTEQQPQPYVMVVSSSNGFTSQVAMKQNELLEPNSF
Outline: as §1

EHF = target: T5, EHF (Homo sapiens, UniProt Q9NZC4 1-300); conditions: protein: recombinant; tags: N-terminal GST; dsDNA, one strand shown
T5 sequence: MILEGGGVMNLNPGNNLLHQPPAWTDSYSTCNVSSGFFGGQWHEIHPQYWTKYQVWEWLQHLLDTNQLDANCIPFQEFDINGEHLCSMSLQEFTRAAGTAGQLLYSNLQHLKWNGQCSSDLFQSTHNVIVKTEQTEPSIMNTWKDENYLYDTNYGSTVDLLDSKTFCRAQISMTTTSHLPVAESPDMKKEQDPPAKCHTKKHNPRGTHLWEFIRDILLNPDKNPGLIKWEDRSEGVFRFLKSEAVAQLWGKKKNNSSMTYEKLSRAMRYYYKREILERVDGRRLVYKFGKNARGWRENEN
Outline: as §1

SPI1 = SPI1 (Homo sapiens, UniProt P17947 1-270); conditions: protein: recombinant; tags: N-terminal GST; dsDNA, one strand shown
Outline: as §1

SPIB = SPIB (Homo sapiens, UniProt Q01892 1-262); conditions: protein: recombinant; tags: N-terminal GST; dsDNA, one strand shown
Chain of SPIB (Q01892 whole entry): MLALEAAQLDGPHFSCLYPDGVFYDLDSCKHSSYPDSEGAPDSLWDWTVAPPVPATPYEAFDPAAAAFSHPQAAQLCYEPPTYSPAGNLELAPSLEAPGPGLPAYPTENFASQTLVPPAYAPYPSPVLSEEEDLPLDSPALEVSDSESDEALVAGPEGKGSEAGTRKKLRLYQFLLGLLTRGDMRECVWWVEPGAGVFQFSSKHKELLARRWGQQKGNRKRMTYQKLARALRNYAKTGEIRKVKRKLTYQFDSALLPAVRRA
Outline: as §1

ELK3 = target: T6, ELK3 (Homo sapiens, UniProt P41970 1-407); conditions: protein: recombinant; tags: N-terminal GST; dsDNA, one strand shown
T6 sequence: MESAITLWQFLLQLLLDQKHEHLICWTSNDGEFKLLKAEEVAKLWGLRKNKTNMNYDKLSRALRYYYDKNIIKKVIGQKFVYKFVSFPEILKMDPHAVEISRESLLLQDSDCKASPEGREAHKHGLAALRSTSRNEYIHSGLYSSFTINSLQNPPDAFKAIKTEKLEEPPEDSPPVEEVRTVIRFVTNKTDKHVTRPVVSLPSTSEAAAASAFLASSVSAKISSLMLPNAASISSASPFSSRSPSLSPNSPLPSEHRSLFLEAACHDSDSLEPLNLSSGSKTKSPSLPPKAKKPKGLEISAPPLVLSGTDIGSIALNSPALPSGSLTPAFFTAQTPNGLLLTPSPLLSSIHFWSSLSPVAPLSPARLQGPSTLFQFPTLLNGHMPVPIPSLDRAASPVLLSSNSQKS
Outline: as §1

FEV = target: T7, FEV (Homo sapiens, UniProt Q99581 1-238); conditions: protein: recombinant; tags: N-terminal GST; dsDNA, one strand shown
T7 sequence: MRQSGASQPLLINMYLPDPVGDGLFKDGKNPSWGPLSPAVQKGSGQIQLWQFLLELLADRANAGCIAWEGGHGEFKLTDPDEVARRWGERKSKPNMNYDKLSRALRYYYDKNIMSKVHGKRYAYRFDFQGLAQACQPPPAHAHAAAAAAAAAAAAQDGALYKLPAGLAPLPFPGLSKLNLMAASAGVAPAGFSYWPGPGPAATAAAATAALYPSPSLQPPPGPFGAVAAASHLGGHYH
Outline: as §1

ETV5 = ETV5 (Homo sapiens, UniProt P41161 1-510); conditions: protein: recombinant; tags: N-terminal GST; dsDNA, one strand shown
Chain of ETV5 (P41161 whole entry): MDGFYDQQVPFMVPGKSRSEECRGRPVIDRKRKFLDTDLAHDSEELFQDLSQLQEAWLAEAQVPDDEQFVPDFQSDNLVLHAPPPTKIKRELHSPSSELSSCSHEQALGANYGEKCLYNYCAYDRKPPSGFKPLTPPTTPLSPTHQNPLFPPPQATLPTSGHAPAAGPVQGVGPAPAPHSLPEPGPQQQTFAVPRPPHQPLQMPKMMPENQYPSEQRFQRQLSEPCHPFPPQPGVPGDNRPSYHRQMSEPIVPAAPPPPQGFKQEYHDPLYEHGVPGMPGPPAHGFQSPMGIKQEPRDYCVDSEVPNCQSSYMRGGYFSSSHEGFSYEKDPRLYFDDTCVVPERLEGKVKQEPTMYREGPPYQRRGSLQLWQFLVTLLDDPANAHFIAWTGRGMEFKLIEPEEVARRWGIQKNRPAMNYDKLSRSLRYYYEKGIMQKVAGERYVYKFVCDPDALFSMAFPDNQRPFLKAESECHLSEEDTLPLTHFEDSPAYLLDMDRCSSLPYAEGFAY
Outline: as §1

HSF1 = HSF1 (Homo sapiens, UniProt Q00613 1-529); conditions: protein: recombinant; tags: N-terminal GST; chain copies: 3; dsDNA, one strand shown
Chain of HSF1 (Q00613 whole entry): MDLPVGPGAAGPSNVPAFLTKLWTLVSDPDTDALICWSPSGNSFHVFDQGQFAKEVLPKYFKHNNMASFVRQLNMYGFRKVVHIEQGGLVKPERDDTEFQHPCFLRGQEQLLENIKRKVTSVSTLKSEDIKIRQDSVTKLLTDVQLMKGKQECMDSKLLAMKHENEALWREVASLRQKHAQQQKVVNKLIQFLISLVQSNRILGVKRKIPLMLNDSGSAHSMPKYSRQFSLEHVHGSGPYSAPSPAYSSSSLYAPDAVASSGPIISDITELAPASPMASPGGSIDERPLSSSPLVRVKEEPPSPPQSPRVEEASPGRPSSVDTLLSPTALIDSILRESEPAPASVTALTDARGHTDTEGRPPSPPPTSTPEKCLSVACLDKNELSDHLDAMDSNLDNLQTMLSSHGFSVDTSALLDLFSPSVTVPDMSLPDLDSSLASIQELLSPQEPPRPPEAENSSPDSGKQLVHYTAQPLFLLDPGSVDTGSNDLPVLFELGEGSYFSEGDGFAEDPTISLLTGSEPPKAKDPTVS
Outline: as §1

SPIC = target: T8, SPIC (Homo sapiens, UniProt Q8N5J4 1-248); conditions: protein: recombinant; tags: N-terminal GST; dsDNA, one strand shown
T8 sequence: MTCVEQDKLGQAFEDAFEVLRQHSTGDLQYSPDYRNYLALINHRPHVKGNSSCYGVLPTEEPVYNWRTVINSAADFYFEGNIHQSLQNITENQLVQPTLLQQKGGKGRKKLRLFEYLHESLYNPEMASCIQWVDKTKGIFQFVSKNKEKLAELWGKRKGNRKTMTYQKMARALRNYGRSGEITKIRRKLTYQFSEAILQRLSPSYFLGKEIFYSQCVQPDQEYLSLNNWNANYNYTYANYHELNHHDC
Outline: as §1

ELF4 = ELF4 (Homo sapiens, UniProt Q99607 1-663); conditions: protein: recombinant; tags: N-terminal GST; dsDNA, one strand shown
Chain of ELF4 (Q99607 whole entry): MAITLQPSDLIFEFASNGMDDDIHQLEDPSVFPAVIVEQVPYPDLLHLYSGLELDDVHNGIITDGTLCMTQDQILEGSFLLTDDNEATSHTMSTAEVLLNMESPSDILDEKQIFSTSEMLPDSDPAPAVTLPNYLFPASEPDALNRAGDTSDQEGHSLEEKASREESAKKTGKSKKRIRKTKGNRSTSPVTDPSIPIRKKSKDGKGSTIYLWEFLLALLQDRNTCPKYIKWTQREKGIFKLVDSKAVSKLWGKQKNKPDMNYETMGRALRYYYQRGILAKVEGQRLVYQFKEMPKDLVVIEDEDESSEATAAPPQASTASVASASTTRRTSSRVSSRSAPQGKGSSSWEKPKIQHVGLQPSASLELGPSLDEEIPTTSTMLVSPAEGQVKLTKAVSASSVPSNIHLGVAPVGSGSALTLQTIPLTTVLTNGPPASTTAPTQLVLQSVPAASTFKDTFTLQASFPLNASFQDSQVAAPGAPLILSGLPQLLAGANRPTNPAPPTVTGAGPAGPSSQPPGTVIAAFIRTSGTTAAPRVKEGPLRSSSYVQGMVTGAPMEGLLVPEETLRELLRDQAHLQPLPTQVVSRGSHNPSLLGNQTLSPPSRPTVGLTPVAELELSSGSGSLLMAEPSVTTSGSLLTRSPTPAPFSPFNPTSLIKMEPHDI
Outline: as §1

ELK4 = target: T9, ELK4 (Homo sapiens, UniProt P28324-2 1-405); conditions: protein: recombinant; tags: N-terminal GST; dsDNA, one strand shown
T9 sequence: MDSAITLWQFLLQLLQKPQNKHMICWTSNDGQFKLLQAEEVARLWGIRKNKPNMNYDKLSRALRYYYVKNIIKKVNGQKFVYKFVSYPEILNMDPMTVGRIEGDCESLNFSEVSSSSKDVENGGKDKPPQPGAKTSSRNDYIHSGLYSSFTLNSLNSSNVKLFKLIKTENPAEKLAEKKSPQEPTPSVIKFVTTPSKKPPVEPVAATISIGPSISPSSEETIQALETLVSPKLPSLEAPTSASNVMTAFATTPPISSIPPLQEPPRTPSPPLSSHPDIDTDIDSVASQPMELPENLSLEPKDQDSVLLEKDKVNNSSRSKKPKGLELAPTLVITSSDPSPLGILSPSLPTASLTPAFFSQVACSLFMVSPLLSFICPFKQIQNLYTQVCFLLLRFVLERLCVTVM
Outline: as §1

ETV2 = target: T10, ETV2 (Homo sapiens, UniProt O00321 1-342); conditions: protein: recombinant; tags: N-terminal GST; dsDNA, one strand shown
T10 sequence: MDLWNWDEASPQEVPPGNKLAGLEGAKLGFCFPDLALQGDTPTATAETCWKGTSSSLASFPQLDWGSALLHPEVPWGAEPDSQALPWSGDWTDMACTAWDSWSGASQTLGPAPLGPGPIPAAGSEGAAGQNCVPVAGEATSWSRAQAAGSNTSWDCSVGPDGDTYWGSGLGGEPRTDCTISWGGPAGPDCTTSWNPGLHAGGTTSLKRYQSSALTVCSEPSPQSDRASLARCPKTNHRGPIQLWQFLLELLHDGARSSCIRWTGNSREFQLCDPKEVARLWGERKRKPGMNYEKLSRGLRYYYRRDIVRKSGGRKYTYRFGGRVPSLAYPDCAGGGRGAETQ
Outline: as §1

ELF3 = target: T11, ELF3 (Homo sapiens, UniProt P78545 1-371); conditions: protein: recombinant; tags: N-terminal GST; dsDNA, one strand shown
T11 sequence: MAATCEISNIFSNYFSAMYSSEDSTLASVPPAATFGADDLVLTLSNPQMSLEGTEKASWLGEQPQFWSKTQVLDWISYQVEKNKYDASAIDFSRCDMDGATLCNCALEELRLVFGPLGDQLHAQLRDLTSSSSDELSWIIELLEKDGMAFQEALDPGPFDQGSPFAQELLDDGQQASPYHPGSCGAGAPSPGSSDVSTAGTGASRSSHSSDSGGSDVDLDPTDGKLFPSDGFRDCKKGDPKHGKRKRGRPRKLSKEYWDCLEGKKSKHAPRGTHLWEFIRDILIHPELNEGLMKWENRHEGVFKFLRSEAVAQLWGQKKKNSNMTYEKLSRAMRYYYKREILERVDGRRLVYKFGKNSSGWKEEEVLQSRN
Outline: as §1

CRX = CRX (Homo sapiens, UniProt O43186 1-299); conditions: protein: recombinant; tags: N-terminal GST; dsDNA, one strand shown
Chain of CRX (O43186 whole entry): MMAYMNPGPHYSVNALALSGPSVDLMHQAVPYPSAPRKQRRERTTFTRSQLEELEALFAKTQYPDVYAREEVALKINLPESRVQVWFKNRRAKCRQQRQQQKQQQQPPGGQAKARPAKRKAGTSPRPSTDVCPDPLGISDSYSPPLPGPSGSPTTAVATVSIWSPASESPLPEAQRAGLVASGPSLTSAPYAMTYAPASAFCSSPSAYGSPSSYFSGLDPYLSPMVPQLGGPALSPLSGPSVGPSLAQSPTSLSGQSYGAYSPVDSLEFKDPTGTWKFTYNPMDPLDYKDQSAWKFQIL
Outline: as §1

ETV1 = ETV1 (Homo sapiens, UniProt P50549 1-477); conditions: protein: recombinant; tags: N-terminal GST; dsDNA, one strand shown
Chain of ETV1 (P50549 whole entry): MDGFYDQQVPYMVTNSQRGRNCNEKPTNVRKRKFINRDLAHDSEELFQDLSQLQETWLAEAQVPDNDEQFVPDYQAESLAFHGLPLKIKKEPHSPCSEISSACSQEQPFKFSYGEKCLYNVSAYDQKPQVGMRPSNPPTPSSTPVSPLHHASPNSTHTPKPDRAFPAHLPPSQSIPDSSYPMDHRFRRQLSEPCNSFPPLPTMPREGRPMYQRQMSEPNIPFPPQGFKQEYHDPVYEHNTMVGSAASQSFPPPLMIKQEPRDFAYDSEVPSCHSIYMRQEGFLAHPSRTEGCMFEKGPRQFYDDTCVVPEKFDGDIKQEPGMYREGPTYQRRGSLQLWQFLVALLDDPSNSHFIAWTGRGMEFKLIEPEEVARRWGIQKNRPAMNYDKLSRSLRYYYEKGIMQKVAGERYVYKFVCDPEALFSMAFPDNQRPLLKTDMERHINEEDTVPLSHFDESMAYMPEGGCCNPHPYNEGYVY
Outline: as §1

Question: Which results are given for TCCACT?
Answer: binding signal (FLI1): 1.47 fold enrichment (6-mer frequency, TF over GST control); binding signal (ELK1): 1.52 fold enrichment (6-mer frequency, TF over GST control); binding signal (GABPA): 1.51 fold enrichment (6-mer frequency, TF over GST control); binding signal (ERG): 1.54 fold enrichment (6-mer frequency, TF over GST control); binding signal (ELF1): 1.5 fold enrichment (6-mer frequency, TF over GST control); binding signal (EHF): 1.36 fold enrichment (6-mer frequency, TF over GST control); binding signal (SPI1): 1.5 fold enrichment (6-mer frequency, TF over GST control); binding signal (SPIB): 1.39 fold enrichment (6-mer frequency, TF over GST control); binding signal (ELK3): 1.49 fold enrichment (6-mer frequency, TF over GST control); binding signal (FEV): 1.54 fold enrichment (6-mer frequency, TF over GST control); binding signal (ETV5): 1.49 fold enrichment (6-mer frequency, TF over GST control); binding signal (HSF1): 1.47 fold enrichment (6-mer frequency, TF over GST control); binding signal (SPIC): 1.4 fold enrichment (6-mer frequency, TF over GST control); binding signal (ELF4): 1.51 fold enrichment (6-mer frequency, TF over GST control); binding signal (ELK4): 1.49 fold enrichment (6-mer frequency, TF over GST control); binding signal (ETV2): 1.48 fold enrichment (6-mer frequency, TF over GST control); binding signal (ELF3): 1.25 fold enrichment (6-mer frequency, TF over GST control); binding signal (CRX): 1.33 fold enrichment (6-mer frequency, TF over GST control); binding signal (ETV1): 1.41 fold enrichment (6-mer frequency, TF over GST control)
